Only some compounds are listed: those with a hit (about 2.3% of all), similar ones and a draw of the others.
MCL1-BIM inh: inhibitors of MCL1 binding to BIM-BH3, primary screen, biochemical, fluorescence polarization | Induced myeloid leukemia cell differentiation protein Mcl-1 (Homo sapiens), Q07820 | AID 2057, 2009 | GST-MCL1 / FITC-Bim-BH3 fluorescence polarization | actives 0.68% (n = 320,000) | inhibition, % at 10.9 µM;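 active means inhibition above the mean inhibition of all tested compounds plus 3 SD, set per campaign, cut at about 40% in these data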;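 further: higher means more loss of mP so more displacement of Bim peptide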
Mcl1 Noxa PPI: Mcl-1/Noxa binding inhibitors, primary screen, biochemical, TR-FRET, 1536-well | Induced myeloid leukemia cell differentiation protein Mcl-1 (Homo sapiens), Q07820 | TR-FRET Mcl-1/Noxa peptide binding, 2 h | inhibition, % at 21.7 µM | actives 1.5% (n = 220,000) | AID 1022, 2008;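 active means compounds that cut the protein-peptide binding signal by more than 50% relative to plate controls in a single-dose test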;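 further: His-tagged Mcl-1 with rhodamine Noxa BH3 peptide and terbium anti-His antibody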
GLD-1 TGE inh: GLD-1/TGE RNA complex disruptors, primary screen, biochemical, fluorescence polarization | purified GLD-1 + fluorescein TGE RNA | actives 0.44% (n = 320,000) | AID 2280, 2010 | inhibition, % at 5.96 µM | Female germline-specific tumor suppressor gld-1 (Caenorhabditis elegans), Q17339;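 active means percent inhibition above a per-plate cutoff, the plate mean of test compounds plus 3 SD, cut at about 30% in these data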
Target sequence (Q17339 whole entry, looked up): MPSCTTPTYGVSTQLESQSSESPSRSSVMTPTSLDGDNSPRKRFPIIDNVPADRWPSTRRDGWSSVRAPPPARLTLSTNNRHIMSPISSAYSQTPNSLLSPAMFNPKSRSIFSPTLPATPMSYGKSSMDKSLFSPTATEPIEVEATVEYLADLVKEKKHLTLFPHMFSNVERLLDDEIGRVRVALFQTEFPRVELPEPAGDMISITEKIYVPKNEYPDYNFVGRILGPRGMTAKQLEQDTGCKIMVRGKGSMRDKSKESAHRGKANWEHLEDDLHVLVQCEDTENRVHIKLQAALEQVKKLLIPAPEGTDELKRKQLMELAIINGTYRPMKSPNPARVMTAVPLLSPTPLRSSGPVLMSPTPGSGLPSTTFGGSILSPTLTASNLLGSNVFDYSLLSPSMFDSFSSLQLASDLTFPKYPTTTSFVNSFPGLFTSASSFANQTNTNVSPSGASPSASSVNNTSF
Bim-Mcl-1: inhibitors of Bim peptide binding to Mcl-1, primary screen, biochemical, bead-based flow cytometry, multiplex; inhibition, % at 10 µM; Bim peptide-Mcl-1 binding; actives 0.1% (n = 190,000); Induced myeloid leukemia cell differentiation protein Mcl-1 (Homo sapiens), Q07820; in the data active means inhibition above about 40%
BCLXL inh: inhibitors of human Bcl-xL, primary screen, biochemical, fluorescence polarization, HTS; inhibition, % at 10.9 µM; actives 0.7% (n = 320,000); AID 2129, 2009; GST-Bcl-xL / FITC-Bim BH3 peptide fluorescence polarization;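 active means inhibition above the mean of all tested compounds plus 3 SD, cutoff set per campaign, cut at about 30% in these data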;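 further: inhibitors lower millipolarization by displacing the labeled peptide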
Target sequence (Q07817 whole entry, looked up): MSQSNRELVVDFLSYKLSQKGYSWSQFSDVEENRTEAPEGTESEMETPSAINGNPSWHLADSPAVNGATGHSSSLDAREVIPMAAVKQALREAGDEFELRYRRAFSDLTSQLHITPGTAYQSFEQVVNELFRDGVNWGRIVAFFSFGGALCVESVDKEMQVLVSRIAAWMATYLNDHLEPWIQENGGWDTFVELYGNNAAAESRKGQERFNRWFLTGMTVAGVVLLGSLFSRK
Mcl1-Bid inh: Mcl-1/Bid binding inhibitors, primary screen, biochemical, TR-FRET, 1536-well; TR-FRET Mcl-1/Bid-Dy647 peptide binding; actives 0.97% (n = 220,000); Induced myeloid leukemia cell differentiation protein Mcl-1 (Homo sapiens), Q07820; inhibition, % at 21.7 µM;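 active means compounds that cut the binding signal by more than half at the single screening dose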;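 further: His-tagged Mcl-1 with europium anti-His antibody binding Bid BH3 peptide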
A number is an active result.

How did Cc1cc(SCC(=O)N/N=C/c2ccc(C(=O)O)cc2)nc2ccccc12 do in these assays?
MCL1-BIM inh: inactive; GLD-1 TGE inh: inactive; BCLXL inh: inactive

Results for CN(C)c1ccc(NC(=O)COC(=O)Cn2nnc3ccccc32)cc1 ?
MCL1-BIM inh: inactive; Mcl1 Noxa PPI: 71; GLD-1 TGE inh: inactive; Bim-Mcl-1: inactive; BCLXL inh: inactive; Mcl1-Bid inh: inactive

How did Cc1nc2ccccn2c1C(=O)NC1CCCc2ccccc21 (stereo not drawn) do in these assays?
MCL1-BIM inh: inactive; Mcl1 Noxa PPI: inactive; GLD-1 TGE inh: inactive; Bim-Mcl-1: inactive; BCLXL inh: inactive; Mcl1-Bid inh: inactive

What do the screens show for `COc1cc(/C=C2/NC(=O)N(c3cccc(Cl)c3)C2=O)ccc1O`?
MCL1-BIM inh: inactive; Mcl1 Noxa PPI: 59; GLD-1 TGE inh: inactive; Bim-Mcl-1: inactive; BCLXL inh: inactive; Mcl1-Bid inh: inactive

How did CS(=O)(=O)NCc1ccc(C(=O)NCCOc2ccccc2)cc1 do in these assays?
MCL1-BIM inh: inactive; Mcl1 Noxa PPI: inactive; GLD-1 TGE inh: inactive; Bim-Mcl-1: inactive; BCLXL inh: inactive; Mcl1-Bid inh: 91

How did Cc1ccc(-c2nc(N/N=C/c3cccc([N+](=O)[O-])c3)c3ccccc3n2)cc1 do in these assays?
MCL1-BIM inh: inactive; Mcl1 Noxa PPI: 54; GLD-1 TGE inh: inactive; Bim-Mcl-1: inactive; BCLXL inh: inactive; Mcl1-Bid inh: 60

What do the screens show for `O=[N+]([O-])c1ccc(-c2c[nH]c(=S)[nH]2)cc1`?
MCL1-BIM inh: inactive; Mcl1 Noxa PPI: 95; GLD-1 TGE inh: inactive; BCLXL inh: inactive; Mcl1-Bid inh: inactive

Results for Cc1onc(-c2ccccc2)c1C(=O)N(CC(C)C)c1c(N)n(CC(C)C)c(=O)[nH]c1=O ?
MCL1-BIM inh: inactive; GLD-1 TGE inh: inactive; BCLXL inh: inactive

How did O=C1C(Cl)=C(N2CCOCC2)C(=O)N1CCc1ccccc1 do in these assays?
MCL1-BIM inh: inactive; Mcl1 Noxa PPI: inactive; GLD-1 TGE inh: inactive; Bim-Mcl-1: inactive; BCLXL inh: inactive; Mcl1-Bid inh: inactive

What do the screens show for `C[C@@H]1COC(=O)[C@@H](NC(=O)OCC2c3ccccc3-c3ccccc32)C/C=C\C[C@@H](CC(=O)N(CCO)Cc2ccccc2)C(=O)N1`?
GLD-1 TGE inh: inactive

Results for CNC(=O)c1sc(-c2ccccn2)nc1C ?
MCL1-BIM inh: inactive; Mcl1 Noxa PPI: inactive; GLD-1 TGE inh: inactive; Bim-Mcl-1: 59.0; BCLXL inh: inactive; Mcl1-Bid inh: inactive

How did CC(=O)N/C(=C\c1ccccc1)C(=O)OCC(=O)NC1CCS(=O)(=O)C1 (stereo not drawn) do in these assays?
MCL1-BIM inh: inactive; GLD-1 TGE inh: inactive; BCLXL inh: inactive

Results for COc1cccc2cc(C(=O)Oc3ccc(NC(C)=O)cc3)c(=O)oc12 ?
MCL1-BIM inh: inactive; Mcl1 Noxa PPI: inactive; GLD-1 TGE inh: inactive; Bim-Mcl-1: inactive; BCLXL inh: inactive; Mcl1-Bid inh: 94

How did O=C(COC(=O)c1ccccc1C(=O)N1CCN(c2ccccc2)CC1)Nc1ccc(F)cc1 do in these assays?
MCL1-BIM inh: 49; Mcl1 Noxa PPI: inactive; GLD-1 TGE inh: 37; Bim-Mcl-1: inactive; BCLXL inh: 54; Mcl1-Bid inh: inactive

How did N#Cc1ccccc1OCC(=O)OCC(=O)NC1CC1 do in these assays?
MCL1-BIM inh: inactive; GLD-1 TGE inh: inactive; BCLXL inh: inactive

How did CCn1nc([N+](=O)[O-])c(C(C#N)c2nc3cc(C(F)(F)F)ccc3s2)c(Cl)c1=O (stereo not drawn) do in these assays?
MCL1-BIM inh: inactive; Mcl1 Noxa PPI: 90; GLD-1 TGE inh: inactive; Bim-Mcl-1: inactive; BCLXL inh: inactive; Mcl1-Bid inh: inactive

Results for O=C1/C(=C\c2ccco2)SC(=S)N1c1ccc(O)cc1 ?
MCL1-BIM inh: inactive; Mcl1 Noxa PPI: inactive; GLD-1 TGE inh: inactive; Bim-Mcl-1: inactive; BCLXL inh: inactive; Mcl1-Bid inh: inactive

Results for COc1ccc(NC(=O)CSc2nnc(Cc3ccc(C)cc3)c(=O)n2N)cc1OC ?
MCL1-BIM inh: inactive; GLD-1 TGE inh: inactive; BCLXL inh: inactive

How did C[C@@H](NC(=O)c1[nH]cnc1C(=O)Nc1nccs1)c1ccccc1 do in these assays?
MCL1-BIM inh: inactive; GLD-1 TGE inh: inactive; BCLXL inh: inactive

What do the screens show for `CN(CCC(=O)Nc1ccc(Cl)cc1)Cc1ccccc1`?
MCL1-BIM inh: inactive; GLD-1 TGE inh: inactive; BCLXL inh: inactive

What do the screens show for `COCCCn1c(=O)/c(=C\c2ccccc2OC(F)F)s/c1=C(/C#N)C(=O)NC(C)C`?
MCL1-BIM inh: inactive; Mcl1 Noxa PPI: inactive; GLD-1 TGE inh: inactive; Bim-Mcl-1: inactive; BCLXL inh: inactive; Mcl1-Bid inh: inactive

Results for CCOC(=O)CCNC(C)C1COc2ccccc2O1 (stereo not drawn) ?
MCL1-BIM inh: inactive; Mcl1 Noxa PPI: inactive; GLD-1 TGE inh: inactive; Bim-Mcl-1: inactive; BCLXL inh: inactive; Mcl1-Bid inh: 56

What do the screens show for `NC(=O)CN1C(=O)C(=O)N(Cc2cccc(C(F)(F)F)c2)C1=O`?
MCL1-BIM inh: inactive; GLD-1 TGE inh: inactive; BCLXL inh: inactive

What do the screens show for `O=[N+]([O-])c1cc(Cc2ccccc2)cc(C=Nc2ccc(N3CCOCC3)cc2)c1O`?
MCL1-BIM inh: inactive; Mcl1 Noxa PPI: inactive; GLD-1 TGE inh: inactive; Bim-Mcl-1: inactive; BCLXL inh: inactive; Mcl1-Bid inh: inactive

How did O=C(COC(=O)C1CC1)Nc1ncc(C(F)(F)F)cc1Cl do in these assays?
MCL1-BIM inh: inactive; Mcl1 Noxa PPI: inactive; GLD-1 TGE inh: inactive; Bim-Mcl-1: inactive; BCLXL inh: 32; Mcl1-Bid inh: inactive

Results for OC(C#Cc1ccccn1)c1cccs1 (stereo not drawn) ?
MCL1-BIM inh: 44; Mcl1 Noxa PPI: inactive; GLD-1 TGE inh: inactive; Bim-Mcl-1: inactive; BCLXL inh: 42; Mcl1-Bid inh: inactive

Results for CCCCn1c(SCC(=O)Nc2ccc(NC(C)=O)cc2)nc2ccccc2c1=O ?
MCL1-BIM inh: inactive; GLD-1 TGE inh: 74; BCLXL inh: inactive

How did O=C(O)CCCCCN1C(=O)/C(=C\c2ccncc2)SC1=S do in these assays?
MCL1-BIM inh: inactive; Mcl1 Noxa PPI: inactive; GLD-1 TGE inh: inactive; Bim-Mcl-1: inactive; BCLXL inh: inactive; Mcl1-Bid inh: inactive

How did Cn1c2ccccc2c(=O)c2ccc(NCCc3cccs3)cc21 do in these assays?
GLD-1 TGE inh: 79.2

What do the screens show for `Cc1cccc(CCNC(=O)C2CCC(=O)N(Cc3ccccc3F)C2)n1` (stereo not drawn)?
MCL1-BIM inh: inactive; GLD-1 TGE inh: inactive; BCLXL inh: inactive

Results for CN(CC(=O)Nc1ccccc1Br)CC(=O)Nc1ccccc1C(F)(F)F ?
MCL1-BIM inh: inactive; GLD-1 TGE inh: inactive; BCLXL inh: inactive

Bioassay records as filed in PubChem BioAssay.
